# Most compounds without a hit are left out; they make up all but 18% or so of the library.
# TDP1 cell CPT – DT40-hTDP1 cell growth loss with CPT; chicken DT40 Tdp1-/-;hTDP1 cells + 20 nM CPT, ATP luminescence, 48 h; 420,000 tested, 12% active; Potency, µM (doses to about 46.2 µM), without a hit: at the top dose activity change, negative = growth inhibition, usual class: inhibitors; further: potency means the concentration at half of the fitted maximal effect; nearly all actives have a fitted effect of over 55% in size
#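 Chicken DT40 Tdp1-/- cells stably complemented with human TDP1 were seeded at 400 cells/well in medium containing 20 nM camptothecin, exposed to pin-transferred compounds, and grown at 37 °C for at least 48 hr. Viability was read as ATP luminescence.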
# Six1-Eya2 blk – inhibitors of human Six1/Eya2 interaction | AlphaScreen GST-Six1/His-Eya2 binding, biochemical; stronger effect = lower value | activity change, % (concentration not given with the values) | Q15475+O00167 | 360,000 tested, 0.56% active | AID 651725; in the data active means activity change below about -65%; inconclusive means mostly about -30% to -63%
#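 AlphaScreen luminescence read after one hour at 37 °C in darkness. Pin-transferred compounds met GST-Six1 and His-Eya2 protein (5X stock 250 nM/500 nM) plus glutathione donor and Ni-chelate acceptor beads (5X, 50 ug/mL).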
# TDP1 cell noCPT – qHTS for Inhibitors of human tyrosyl-DNA phosphodiesterase 1 (TDP1): qHTS in cells in absence of CPT | DT40 Tdp1-/- hTDP1 cells, no CPT, ATP luminescence, 48 h | Potency, µM (highest dose often 46.2 µM), inactives show at the top dose activity change, negative = growth inhibition, actives largely listed as inhibitors | 420,000 tested, 15% active; further: potency means the concentration at half of the fitted maximal effect; nearly all actives have a fitted effect of over 55% in size
#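 Readout: luminescence from CellTiter-Glo after 30 min in the dark at RT. Cells: DT40 Tdp1-/- with stable hTDP1, 400/well. Exposure: compounds alone, ≥48 hr, 37 °C.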
# CtBP-E1A blk – blocks the CtBP interaction with E1A | 340,000 tested, 0.49% active | AlphaScreen GST-E1A/His-CtBP binding, 1536-well; stronger effect = lower value | AID 651724 | activity change, % (concentration not given with the values); in the data active means activity change below about -65%; inconclusive means mostly about -30% to -63%
#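 Steps: dispense buffer (Tris pH 8.0, NaCl 300 mM, TCEP 1 mM, BSA, Tween 20); add 5X protein mix (GST-E1A, His-CtBP, 125 nM each); pin 23 nL compound; 2 h at 37 °C, dark; add 5X beads (50 ug/mL); 1 h; read.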
# IL-1B inflam inh – blocks inflammasome-driven IL-1 beta release; 360,000 tested, 4.7% active; AID 743279; THP-1 LPS/ATP IL-1B secretion, AlphaLISA, 16 h; stronger effect = lower value; activity change, % at 57.5 µM; in the data active means activity change below about -50%; inconclusive means mostly about -30% to -49%
#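 Secreted IL-1B measured by AlphaLISA bead assay after 16 h compound exposure of THP-1 cells; compounds (final up to 57.5 uM) added 1 h before LPS (250 ng/mL) and ATP (1.25 mM) stimulation; lower signal means less secretion.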
# TDP1 inh – TDP1 (human) enzyme inhibition; Q9NUW8; recombinant TDP1, AlphaScreen DNA substrate cleavage; Potency, µM (titrated, usually from 130 µM), for the others: at the highest dose activity change, negative = inhibition, hits mostly inhibitors; 350,000 tested, 0.28% active; AID 485290; further: potency means the concentration at half of the fitted maximal effect; nearly all actives have a fitted effect of over 40% in size
# Target sequence (Q9NUW8 whole entry, looked up): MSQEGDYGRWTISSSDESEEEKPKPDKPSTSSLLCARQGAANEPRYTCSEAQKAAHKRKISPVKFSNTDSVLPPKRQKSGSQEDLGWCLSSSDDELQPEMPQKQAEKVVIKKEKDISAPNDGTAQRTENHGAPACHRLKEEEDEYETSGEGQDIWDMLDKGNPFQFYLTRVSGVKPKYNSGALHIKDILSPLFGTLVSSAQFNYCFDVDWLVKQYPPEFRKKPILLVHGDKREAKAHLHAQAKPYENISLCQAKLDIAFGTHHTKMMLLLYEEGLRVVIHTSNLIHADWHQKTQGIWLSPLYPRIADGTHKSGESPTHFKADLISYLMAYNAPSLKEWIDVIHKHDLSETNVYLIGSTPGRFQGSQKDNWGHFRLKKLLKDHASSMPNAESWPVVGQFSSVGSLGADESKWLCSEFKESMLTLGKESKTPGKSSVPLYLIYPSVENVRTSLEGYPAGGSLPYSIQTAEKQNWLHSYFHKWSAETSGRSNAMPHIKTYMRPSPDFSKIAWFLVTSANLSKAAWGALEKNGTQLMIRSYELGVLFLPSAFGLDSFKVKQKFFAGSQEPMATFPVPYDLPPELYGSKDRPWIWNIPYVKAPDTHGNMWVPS
#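 Steps: enzyme plus compound, 15 min RT; add biotin/phosphotyrosine-FITC oligonucleotide (15 nM final), react 5 min; add donor/acceptor beads (10 ug/ml final), 10 min; read AlphaScreen. Tdp1 at 1 nM final.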
# An asterisk follows results filed as active; ? = inconclusive; nt = no result given; [ ] = remark or other dose. Unless noted, the call rests on the fitted dose curve; in most records, active means well fitted curve in the direction sought with a large enough effect; inconclusive means small, poorly fitted or top-dose-only effect, or another doubt; inactive means no such curve, though single readings can be large; an effect the other way counts as inactive or inconclusive. On the % scale 0 is the no-effect control and ±100 the full control effect.
SMILES,TDP1 cell CPT,Six1-Eya2 blk,TDP1 cell noCPT,CtBP-E1A blk,IL-1B inflam inh,TDP1 inh
CC(C)(C)n1nc2c(c1NC(=O)c1ccccc1S(=O)(=O)C(F)F)CS(=O)(=O)C2,-7.2%,-21.0,1.5%,-27.5,-5.8,-17.7%
O=C(Cn1[nH]c(=O)c2ccccc2c1=O)NC1CCCCCC1,?,3.7,-27.9%,6.5,7.4,4.5%
Cc1ccc(Nc2nc(NCc3ccco3)c3ccccc3n2)cc1,2.59µM*,-0.3,2.59µM*,-1.2,-108.7*,7.9%
COc1ccc(C2(c3ccc(OC)cc3)NC(=O)N(CC(=O)N(C)C3CCC(C)CC3)C2=O)cc1 (stereo not drawn),-27.2%,-6.1,-14.3%,-1.5,-56.0*,-0.4%[56.1 µM]
S=c1[nH]nc(-c2ccccn2)n1/N=C/c1ccc(Br)s1,4.5%,-77.3*,-8.3%,6.8,27.7,-5.6%
CCN(CC)S(=O)(=O)c1ccc2c(c1)c(=O)c(C(=O)N1CCN(c3ccc(OC)cc3)CC1)cn2C,-0.5%,nt,?,nt,nt,0.0%
COc1cccc(N2CCN(C(=O)c3c(C)nn(-c4ccccc4)c3C)CC2)c1,-27.9%,-3.3,-23.6%,-10.9,-2.8,7.5%
CC(C)N=c1cc2n(-c3ccc(Cl)cc3)c3ccccc3nc-2cc1Nc1ccc(Cl)cc1,13µM*,?,16.4µM*,-20.3,-14.8,12.8%[56.1 µM]
Clc1cccc(-c2ccc(/C=N/n3cnnc3)o2)c1,2.8%,-7.4,-2.0%,-11.4,-53.7*,7.0%
CC(C)c1ccc(CC(=O)N2CCC2(C)C(=O)NCc2cccc3ccccc23)cc1 (stereo not drawn),?,-5.9,?,4.7,-19.3,nt
CC(=O)c1cccc(NC(=O)C2Cc3c(-c4ccccc4Oc4ccccc4)ccnc3O2)c1 (stereo not drawn),18.4µM*,-14.4,16.4µM*,?,?,nt
O=C(Cc1ccc(-c2ccccc2)cc1)NNC(=S)NCc1ccco1,?,-0.1,16.4µM*,nt,18.5,0.0%
C=CCNC(=S)NN=C1CCCCCCC1,16.4µM*,-10.8,25.9µM*,-1.0,13.2,5.0%
CC1(C(=O)Nc2ccc3c(c2)OCO3)Cc2c(-c3ccccc3)ccnc2O1 (stereo not drawn),?,6.4,?,0.0,28.3,nt
c1ccc(Cn2ccc(-c3cnc(-c4ccccc4)s3)n2)cc1,?,35.0,18.4µM*,36.1,-6.6,-10.7%
Cc1nc(-c2cccc(S(=O)(=O)N3CCC(C)CC3)c2)cs1,?,1.8,?,4.2,10.7,1.0%
CC(=O)c1ccc(NC(=S)N2CCCC(C(F)(F)F)C2)cc1 (stereo not drawn),7.0%,-13.9,-5.0%,13.9,7.9,0.0%
CCCn1cc(S(=O)(=O)c2ccc(CC)cc2)c(=O)c2cc(F)c(N3CCN(C)CC3)cc21,16.4µM*,nt,25.9µM*,nt,nt,2.5%
CCOc1ccc(C2C(C(=O)Nc3ccc(OC)cc3)=C(C)Nc3nc(CCCO)nn32)cc1 (stereo not drawn),3.3%,nt,-1.8%,nt,nt,7.0%
CCOC(=O)N1CC=C2C(C#N)=C(N)C(C#N)(C#N)[C@H](c3ccc(OCC)c(OCC)c3)[C@H]2C1,?,-1.7,-28.2%,1.5,-14.0,7.1%
COc1ccc(Cc2noc(-c3ccc([N+](=O)[O-])cc3)n2)cc1OC,25.9µM*,-3.4,?,nt,-2.1,nt
Cc1cc(C)n2c(SCc3ccc(Cl)cc3Cl)nnc2n1,?,23.4,18.4µM*,0.0,-2.2,-5.7%
O=C(NCC1CCCO1)c1cc2ccccc2[nH]1 (stereo not drawn),-21.7%,-0.7,?,-0.8,9.7,2.0%
O=C(CCN1C(=O)/C(=C/c2cccs2)SC1=S)Nc1ccccn1,?,-12.7,?,-8.0,0.0,5.3%
COc1cc(CNC(=O)c2ccc(Cn3nc(C)c(Cl)c3C)o2)cc(OC)c1,?,-7.3,8.2µM*,5.4,-11.7,2.3%
SMILES,TDP1 cell CPT,Six1-Eya2 blk,TDP1 cell noCPT,CtBP-E1A blk,IL-1B inflam inh,TDP1 inh
O=C(CSc1ccc(Cl)cc1)N1N=CCC1c1ccccc1 (stereo not drawn),?,11.5,?,-2.5,-63.4*,-3.9%
O=c1c2ccccc2oc2nc(-c3cccs3)n(CCc3ccccc3)c(=O)c12,nt,nt,nt,nt,nt,-5.3%
Cc1cc(C)n2c(Nc3c(C)cccc3C)c(CC(C)C)nc2n1,?,-0.4,23.1µM*,1.0,-4.1,nt
COC(=O)[C@H]1C[C@H](OC(=O)NCc2ccccc2F)[C@@]2(O)CN(S(=O)(=O)c3ccc(C)cc3)CC2[C@H]1C(=O)OC (stereo partly drawn),?,-0.4,23.1µM*,-2.8,-0.4,nt
CC(C)(C)OC(=O)N1CCC(C(=O)Nc2ccc(C(=O)NC3CC3)cc2)CC1,2.3%,0.3,1.0%,4.4,11.2,nt
O=S(=O)(c1ccc(Cl)cc1)N1CCN(CCc2ccccc2)CC1,-23.7%,10.0,-21.4%,26.5,-5.3,2.8%
COc1cccc(C2C(C(=O)Nc3ccc(C)cc3C)=C(C)Nc3ncnn32)c1OC (stereo not drawn),0.1%,0.6,-12.6%,-1.4,6.1,3.9%
CCOC(=O)C1CCC(CN(Cc2c(Cl)cccc2Cl)S(=O)(=O)c2ccc(F)c(C)c2)CC1 (stereo not drawn),?,nt,?,nt,nt,5.2%
Cc1cccc(N(NC(=O)C(C)(C)O)C(=O)c2ccccc2)c1,-24.0%,12.0,-0.7%,3.3,11.3,1.0%
O=C(c1ccc[nH]1)N1O[C@@H]2C=C[C@H]1C2,1.7%,-0.5,-10.8%,-0.6,14.3,nt
CC1CCCN(CCC(=O)c2ccccc2)C1 (stereo not drawn),4.61µM*,4.2,10.3µM*,0.5,5.7,nt
CCN1CCN(c2c(Cl)cccc2NC(=O)c2ccc([N+](=O)[O-])cc2)CC1,-28.9%,-20.3,-9.6%,nt,-12.2,3.1%
CCOc1ccc2nc(NC(=O)C(CCSC)NS(=O)(=O)c3cccs3)sc2c1 (stereo not drawn),?,-10.9,?,2.0,?,8.0%
c1ccc(-c2csc(Nc3ccccn3)n2)cc1,-17.4%,-2.7,?,-13.5,-55.1*,5.8%
CCOc1ccc2nc(NC(=O)C3CCCN(S(=O)(=O)c4cccs4)C3)sc2c1 (stereo not drawn),?,-27.9,?,-18.7,-57.7*,6.8%

# High-throughput results as filed in PubChem BioAssay.
